Reference: PubChem BioAssay (NCATS)
Inconclusive results are not listed. Active and inactive are the calls of the source. Calls follow the shape of the dose curve; as a rule, active = well fitted curve in the direction sought with a large enough effect; inconclusive = small, poorly fitted or top-dose-only effect, or another doubt; inactive = no such curve, though single readings can be large; an effect the other way counts as inactive or inconclusive.

How the values were obtained:
[1] = Quantitative High-Throughput drug screen in 47 multiple myeloma cell lines against the NCATS MIPE library collection: H1112_PLB cell viability assay (AID 1918967; also: nearly all actives have a fitted effect of over 30% in size)
Method in brief: (§1)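 We plated 500 myeloma cells per well, pinned in MIPE 4.0 compounds, and incubated for 48 hours at 37C. ATP was then quantified with CellTiter-Glo, with DMSO and media-only wells defining 100% and 0%.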

[2] = Quantitative High-Throughput drug screen in 47 multiple myeloma cell lines against the NCATS MIPE library collection: Karpas25_ECACC cell viability assay (AID 1918968; also: nearly all actives have a fitted effect of over 35% in size)
Method in brief: as §1

[3] = Quantitative High-Throughput drug screen in 47 multiple myeloma cell lines against the NCATS MIPE library collection: KMS27_JCRB cell viability assay (AID 1918970); also: nearly all actives have a fitted effect of over 30% in size
Method in brief: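 ATP-based viability (CellTiter-Glo luminescence) is measured in cells treated 48 h with approved and investigational drugs at 37 °C. Controls are DMSO-only wells for full viability and media-only wells for none.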

[4] = Quantitative High-Throughput drug screen in 47 multiple myeloma cell lines against the NCATS MIPE library collection: KMS12BM_JCRB cell viability assay (AID 1918971); also: nearly all actives have a fitted effect of over 35% in size
Method in brief: (§2)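 Relative luminescence from CellTiter-Glo served as the viability signal, referenced to DMSO-treated (100%) and cell-free medium (0%) controls. Treatment lasted 48 hours at 37C with 500 cells per well.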

[5] = Quantitative High-Throughput drug screen in 47 multiple myeloma cell lines against the NCATS MIPE library collection: KMS12PE_JCRB cell viability assay (AID 1918972); also: nearly all actives have a fitted effect of over 30% in size
Method in brief: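 CellTiter-Glo luminescence (ATP) after 48 h compound exposure, 37C/5% CO2; 500 cells/well; MIPE 4.0 approved/investigational drugs pinned in; DMSO = 100%, media only = 0% viability.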

[6] = Quantitative High-Throughput drug screen in 47 multiple myeloma cell lines against the NCATS MIPE library collection: KMS20_JCRB cell viability assay (AID 1918973); also: nearly all actives have a fitted effect of over 45% in size
Method in brief: as §1

[7] = Quantitative High-Throughput drug screen in 47 multiple myeloma cell lines against the NCATS MIPE library collection: MMM1_PLB cell viability assay (AID 1918976); also: nearly all actives have a fitted effect of over 35% in size
Method in brief: (§3)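 500 cells/well; MIPE 4.0 drugs pin-transferred; 48 h, 37C, 5% CO2. CellTiter-Glo, 5 min RT, luminescence. Controls: DMSO 100%, media 0%.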

[8] = Quantitative High-Throughput drug screen in 47 multiple myeloma cell lines against the NCATS MIPE library collection: MOLP8_DSMZ cell viability assay (AID 1918977); also: nearly all actives have a fitted effect of over 45% in size
Method in brief: as §3

[9] = Quantitative High-Throughput drug screen in 47 multiple myeloma cell lines against the NCATS MIPE library collection: NCIH929_DSMZ cell viability assay (AID 1918978); also: nearly all actives have a fitted effect of over 35% in size
Method in brief: as §3

[10] = Quantitative High-Throughput drug screen in 47 multiple myeloma cell lines against the NCATS MIPE library collection: OCIMY1_PLB cell viability assay (AID 1918979); also: nearly all actives have a fitted effect of over 35% in size
Method in brief: as §3

[11] = Quantitative High-Throughput drug screen in 47 multiple myeloma cell lines against the NCATS MIPE library collection: MM1S_ATCC cell viability assay (AID 1918980); also: nearly all actives have a fitted effect of over 45% in size
Method in brief: as §3

[12] = Quantitative High-Throughput drug screen in 47 multiple myeloma cell lines against the NCATS MIPE library collection: LP1_DSMZ cell viability assay (AID 1918982); also: nearly all actives have a fitted effect of over 35% in size
Method in brief: as §3

[13] = Quantitative High-Throughput drug screen in 47 multiple myeloma cell lines against the NCATS MIPE library collection: KMS28PE_JCRB cell viability assay (AID 1918983); also: nearly all actives have a fitted effect of over 35% in size
Method in brief: as §3

[14] = Quantitative High-Throughput drug screen in 47 multiple myeloma cell lines against the NCATS MIPE library collection: L363_DSMZ cell viability assay (AID 1918984); also: nearly all actives have a fitted effect of over 40% in size
Method in brief: as §3

[15] = Quantitative High-Throughput drug screen in 47 multiple myeloma cell lines against the NCATS MIPE library collection: KMS34_JCRB cell viability assay (AID 1918985); also: nearly all actives have a fitted effect of over 40% in size
Method in brief: as §3

[16] = Quantitative High-Throughput drug screen in 47 multiple myeloma cell lines against the NCATS MIPE library collection: OCIMY7_PLB cell viability assay (AID 1918987); conditions: OCI-MY7 myeloma viability, CellTiter-Glo ATP, 48 h; viability (% of DMSO): at 45.8 µM (top of the series); also: nearly all actives have a fitted effect of over 65% in size
Method in brief: as §3

[17] = Quantitative High-Throughput drug screen in 47 multiple myeloma cell lines against the NCATS MIPE library collection: OCIMY5_PLB cell viability assay (AID 1918988); also: nearly all actives have a fitted effect of over 65% in size
Method in brief: as §3

[18] = Quantitative High-Throughput drug screen in 47 multiple myeloma cell lines against the NCATS MIPE library collection: MM1R_ATCC cell viability assay (AID 1918981); also: nearly all actives have a fitted effect of over 35% in size
Method in brief: as §3

[19] = Quantitative High-Throughput drug screen in 47 multiple myeloma cell lines against the NCATS MIPE library collection: KMS21BM_JCRB cell viability assay (AID 1918974); conditions: ATP luminescence, 48 h; viability: at 45.8 µM (top of the series) unless noted
Method in brief: as §1

[20] = Quantitative High-Throughput drug screen in 47 multiple myeloma cell lines against the NCATS MIPE library collection: KMS26_JCRB cell viability assay (AID 1918975); also: nearly all actives have a fitted effect of over 45% in size
Method in brief: as §2

Measured: Potency
Potency is read from the fitted curve at half-maximal effect.

Cc1nc(N)sc1-c1ccnc(Nc2ccc(N3CCOCC3)cc2)n1
active: [1] 16.6 µM | [2] 5.9 µM | [3] 6.62 µM | [4] 14.8 µM | [5] 2.64 µM | [6] 7.43 µM | [7] 20.9 µM | [8] 7.43 µM | [9] 7.43 µM | [10] 16.6 µM | [11] 18.7 µM | [12] 20.9 µM | [13] 16.6 µM | [14] 2.96 µM | [15] 1.05 µM | [16] 1.05 µM | [17] 5.26 µM

O=C(NCc1ccccc1)c1csc(Nc2ccncn2)n1
active: [1] 13.2 µM | [2] 10.5 µM | [3] 7.43 µM | [4] 14.8 µM | [5] 8.33 µM | [7] 14.8 µM | [8] 18.7 µM | [10] 20.9 µM | [11] 16.6 µM | [18] 14.8 µM | [12] 18.7 µM | [13] 16.6 µM | [14] 10.5 µM | [15] 23.5 µM | [16] 8.33 µM

O=c1ccn([C@@H]2O[C@H](CO)[C@H](O)[C@H]2O)c(=O)[nH]1
inactive: [1] | [2] | [3] | [10]
active: [4] 11.8 µM | [7] 8.33 µM | [9] 7.43 µM | [11] 23.5 µM | [12] 14.8 µM

COc1ccc(-c2oc3c(CC=C(C)C)c(OC4O[C@H](CO)[C@@H](O)[C@H](O)[C@@H]4O)cc(O)c3c(=O)c2OC2O[C@@H](C)[C@H](O)[C@@H](O)[C@@H]2O)cc1 (stereo partly specified)
active: [1] 23.5 µM | [2] 20.9 µM | [3] 11.8 µM | [4] 18.7 µM | [5] 8.33 µM | [19] 9.35 µM | [20] 23.5 µM | [7] 23.5 µM | [9] 29.6 µM | [10] 23.5 µM | [11] 20.9 µM | [18] 20.9 µM | [14] 13.2 µM | [15] 23.5 µM | [16] 13.2 µM | [17] 20.9 µM

COc1cc2ncnc(Nc3ccc(F)c(Cl)c3)c2cc1OCCCN1CCOCC1
active: [1] 1.52 µM | [2] 6.05 µM | [3] 13.6 µM | [4] 34 µM | [5] 3.03 µM | [6] 3.4 µM | [20] 38.2 µM | [7] 54 µM | [8] 48.1 µM | [9] 4.29 µM | [10] 48.1 µM | [11] 3.03 µM | [18] 21.5 µM | [13] 42.9 µM | [14] 8.55 µM | [15] 42.9 µM | [16] 1.08 µM | [17] 2.15 µM

CC(=Cc1ccccc1)C=C1SC(=S)N(CC(=O)O)C1=O
active: [3] 0.59 µM
not listed: [6] | [7] | [8] | [14] | [16] | [17] | [19]
inactive: all other assays above

CC(=NNC(=S)N1CCC1)c1ccccn1
inactive: [1] | [2] | [8] | [9] | [16]
active: [3] 0.001 µM | [4] 0.0042 µM | [5] 0.001 µM | [10] 0.0074 µM

NS(=O)(=O)c1cccc2c1C(=O)c1cccc(O)c1C2=O
active: [1] 0.526 µM | [2] 0.132 µM | [3] 0.209 µM | [4] 1.05 µM | [5] 0.264 µM | [6] 0.132 µM | [19] 0.148 µM | [20] 0.662 µM | [7] 0.264 µM | [8] 0.296 µM | [9] 0.264 µM | [11] 10.5 µM | [18] 0.526 µM | [12] 0.743 µM | [13] 1.18 µM | [14] 0.166 µM | [15] 0.418 µM | [16] 0.118 µM | [17] 0.526 µM

C=C1C(=O)[C@@]23C(CC[C@@H]1[C@H]2O)[C@@]12CO[C@]3(O)[C@@H](O)[C@@H]1C(C)(C)CC[C@@H]2O (stereo partly specified)
active: [1] 18.7 µM | [2] 2.35 µM | [3] 1.87 µM | [4] 9.35 µM | [5] 2.09 µM | [20] 2.64 µM | [7] 13.2 µM | [8] 2.35 µM | [9] 1.32 µM | [10] 7.43 µM | [11] 1.87 µM | [18] 1.48 µM | [13] 3.72 µM | [15] 1.05 µM | [16] 0.296 µM | [17] 1.87 µM

CC(=O)N(C)C1(c2ccccc2)CCN(CCC[C@]2(c3ccc(Cl)c(Cl)c3)CCCN(C(=O)c3ccccc3)C2)CC1
active: [1] 20.9 µM | [2] 16.6 µM | [3] 23.5 µM | [4] 20.9 µM | [5] 7.43 µM | [6] 4.69 µM | [20] 20.9 µM | [7] 20.9 µM | [8] 23.5 µM | [9] 11.8 µM | [10] 26.4 µM | [11] 20.9 µM | [18] 23.5 µM | [12] 26.4 µM | [13] 20.9 µM | [14] 5.9 µM | [16] 14.8 µM | [17] 18.7 µM

O=C(Nc1ccccc1-c1cn2c(CN3CCNCC3)csc2n1)c1cnc2ccccc2n1
active: [1] 9.35 µM | [2] 5.9 µM | [4] 10.5 µM | [6] 2.96 µM | [20] 9.35 µM | [7] 10.5 µM | [8] 9.35 µM | [9] 7.43 µM | [11] 23.5 µM | [18] 20.9 µM | [12] 23.5 µM | [13] 23.5 µM | [16] 9.35 µM | [17] 8.33 µM
inactive: [3] | [5]
